Structures are written as SMILES. Counter-ions that a name gives are not always drawn.

The test system of the assay is Saccharomyces cerevisiae BY4741 SeMeCo community. Nature of the assay: z-score of subpopulation abundance vs DMSO median, subpopulation auxotrophic for M; higher = larger share of this subpopulation than in DMSO controls. As to conditions: 10 µM; 24 h; SM minimal medium; subpopulation (auxotrophy): M. Put shortly:
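Scoring was based on each subpopulation's abundance, expressed as a z-score against the vehicle-well median. A Saccharomyces cerevisiae BY4741 community with four plasmids, each restoring one auxotrophy and encoding a distinct fluorescent protein, was pre-grown overnight to OD600 1.0, diluted to 0.3, and added at 70 µl to 384-well plates acoustically predosed with library drugs (10 µM final). It then grew 24 h in minimal SM medium before paraformaldehyde fixation and automated confocal microscopy, with single-auxotroph fluorescent strains setting thresholds and autofluorescence correction.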
Regarding `CC[C@H]1OC(=O)C[C@@H](O)[C@H](C)[C@@H](O[C@@H]2O[C@H](C)[C@@H](O[C@H]3C[C@@](C)(O)[C@@H](O)[C@H](C)O3)[C@H](N(C)C)[C@H]2O)[C@@H](CC=O)C[C@@H](C)C(=O)/C=C/C(C)=C/[C@@H]1CO[C@@H]1O[C@H](C)[C@@H](O)[C@@H](OC)[C@H]1OC` [Tylosin], the “z-score of subpopulation abundance” value was -0.28.
Next, `CN(C)CCc1c[nH]c2ccc(CS(=O)(=O)N3CCCC3)cc12` [Almotriptan Malate]: -0.37; `CCC(=O)NS(=O)(=O)c1ccc(-c2c(-c3ccccc3)noc2C)cc1` [Parecoxib Sodium]: 0.75.
In the case of `CCN(CC)CCOCCOC(=O)C1(c2ccccc2)CCCC1` [Pentoxyverine Citrate] it was -0.67.
In the case of `C#C[C@]1(O)CC[C@H]2[C@@H]3CCC4=CCCC[C@@H]4[C@H]3CC[C@@]21C` [Lynestrenol] it was -1.23.
For `CN(C)CCCN1c2ccccc2Sc2ccc(Cl)cc21` [Chlorpromazine HCl], the “z-score of subpopulation abundance” value came to 0.41.
As to `NC(=O)N1c2ccccc2C=Cc2ccccc21` [Carbamazepine], the “z-score of subpopulation abundance” value was -0.29.
In the case of `CC(=O)OCC(CCn1cnc2cnc(N)nc21)COC(C)=O` [Famciclovir] it was -0.23.
Take `C[C@@H]1CC(=O)NN=C1c1ccc(NN=C(C#N)C#N)cc1` [Levosimendan]: the “z-score of subpopulation abundance” value is -0.05.
In the case of `c1cnc2cc3c(cc2n1)[C@@H]1CNC[C@H]3C1` [Varenicline Tartrate] it was -0.55; in that of `NC[C@@H]1O[C@H](O[C@H]2[C@@H](O)[C@H](O[C@@H]3[C@@H](O)[C@H](N)C[C@H](N)[C@H]3O[C@H]3O[C@H](CN)[C@@H](O)[C@H](O)[C@H]3N)O[C@@H]2CO)[C@H](N)[C@@H](O)[C@@H]1O` [Neomycin sulfate], -0.79; in that of `C#CCC(Cc1cnc2nc(N)nc(N)c2n1)c1ccc(C(=O)N[C@@H](CCC(=O)O)C(=O)O)cc1` (stereo partly drawn) [Pralatrexate], 2.68.
`CCCCCCCCCCCCCCCC[N+](C)(C)C` [Cetrimonium Bromide (CTAB)]: the “z-score of subpopulation abundance” value was -4.82.
Next, `C#C[C@]1(O)CC[C@H]2[C@@H]3CCC4=CCCC[C@@H]4[C@H]3C(=C)C[C@@]21CC` [Desogestrel]: -0.11.
Regarding `C=CC[N+]1([C@H]2C[C@H]3[C@@H]4CC[C@H]5C[C@H](O)[C@@H](N6CCOCC6)C[C@]5(C)[C@H]4CC[C@]3(C)[C@H]2OC(C)=O)CCCC1` [Rocuronium Bromide], the “z-score of subpopulation abundance” value is -1.19.
Regarding `COCCCN1CCC(NC(=O)c2cc(Cl)c(N)c3c2OCC3)CC1` [Prucalopride], the “z-score of subpopulation abundance” value turned out to be 0.21.
Consider `CN(C/C=C/C#CC(C)(C)C)Cc1cccc2ccccc12` [Terbinafine HCl], for which the “z-score of subpopulation abundance” value was 1.09.
Next, `CC/C(=C(\c1ccccc1)c1ccc(OCCN(C)C)cc1)c1ccccc1` [Tamoxifen]: 0.18; `COC(=O)C1=C(C)NC(C)=C(C(=O)OCCN2CCN(C(c3ccccc3)c3ccccc3)CC2)C1c1cccc([N+](=O)[O-])c1` (stereo not drawn) [Manidipine 2HCl]: 2.89.
Next, `CCC(C)(Oc1ccc(C2(c3ccc(OC(C)(CC)C(=O)O)cc3)CCCCC2)cc1)C(=O)O` (stereo not drawn) [Clinofibrate]: 0.41.
On to `O=C1CCc2ccc(OCCCCN3CCN(c4cccc(Cl)c4Cl)CC3)cc2N1` [Aripiprazole], for which the “z-score of subpopulation abundance” value turned out to be 0.38.
Turning to `CCC(=O)Oc1ccc2c(c1)CCC1C2CCC2(C)C(OC(=O)CC)CCC12` (stereo not drawn) [Estradiol dipropionate(17-Beta-Estradiol-3,17-Dipropionate)], the “z-score of subpopulation abundance” value worked out at 0.21.
For `O=C(O)C[C@H](O)C[C@H](O)/C=C/c1c(C2CC2)nc2ccccc2c1-c1ccc(F)cc1` [Pitavastatin Calcium], the “z-score of subpopulation abundance” value amounted to 1.
For `CN(C)CCN1C(=O)c2cccc3cc(N)cc(c23)C1=O` [Amonafide], the “z-score of subpopulation abundance” value stood at 0.34.
In the case of `c1ccc(-c2ccc(C(c3ccccc3)n3ccnc3)cc2)cc1` (stereo not drawn) [Bifonazole], the “z-score of subpopulation abundance” value is 3.3.
For `CO/N=C(\C(=O)N[C@@H]1C(=O)N2C(C(=O)O)=C(Cn3ccc(=N)n3CCO)CS[C@H]12)c1csc(N)n1` [Cefoselis Sulfate], the “z-score of subpopulation abundance” value stood at 1.45.
For `OC(CCN1CCCCC1)(c1ccccc1)C1CCCCC1` (stereo not drawn) [Trihexyphenidyl hydrochloride], the “z-score of subpopulation abundance” value amounted to 0.49.
For `C[C@H](NCc1ccc(OCc2cccc(F)c2)cc1)C(N)=O` [Safinamide Mesylate], the “z-score of subpopulation abundance” value turned out to be 0.58.
